Assay [1] is described as follows: qHTS assay to identify small molecule antagonists of the estrogen related receptor (ERR) signaling pathway from Tox21 library - cell viability counter screen (AID 1224834). Further: nearly all actives have a fitted effect of over 30% in size. In a few lines: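 Fluorescence from CellTiter-Fluor gives the viability read-out, taken 30 min after reagent addition. Before that, ERR cells seeded 6 h earlier were incubated with compounds for 17.5 h at 37 C.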

The target in assay [2] is Luciferin 4-monooxygenase (Photinus pyralis) (UniProt P08659). As to the kind of experiment: qHTS assay to identify small molecule inhibitors of firefly luciferase (AID 1224835). Further: nearly all actives have a fitted effect of over 25% in size. The essentials:
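Quantitative HTS format; KM concentrations of both substrates. Purified P. pyralis FLuc activity quantified from luminescence images.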

Assay [3] can be described thus: qHTS assay to identify small molecule antagonists of the constitutive androstane receptor (CAR) signaling pathway - cell viability counter screen (AID 1224837). Further: nearly all actives have a fitted effect of over 45% in size. The essentials:
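HepG2-CYP2B6-hCAR cells, 2500/well, 4 hr pre-incubation; compound titration, 15 conc.; CITCO 50 nM final; 23 hr, 37 C/5% CO2; CellTiter-Fluor, fluorescence intensity.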

The target in assay [4] is Nuclear receptor subfamily 1 group I member 3 (Homo sapiens) (UniProt Q14994). The experiment in a line: qHTS assay to identify small molecule antagonists of the constitutive androstane receptor (CAR) signaling pathway (AID 1224838).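 Further: HepG2 cells stably expressing hCAR with CYP2B6 luciferase reporter stimulated by CITCO; nearly all actives have a fitted effect of over 40% in size.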 In a few lines: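 HepG2-CYP2B6-hCAR cells; 4 h pre-incubation; cpd (15 conc) + CITCO 50 nM final; 24 h, 37 C/5% CO2; ONE-Glo, luminescence.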
Nuclear receptor subfamily 1 group I member 3 (Homo sapiens), sequence (Q14994 whole entry, looked up): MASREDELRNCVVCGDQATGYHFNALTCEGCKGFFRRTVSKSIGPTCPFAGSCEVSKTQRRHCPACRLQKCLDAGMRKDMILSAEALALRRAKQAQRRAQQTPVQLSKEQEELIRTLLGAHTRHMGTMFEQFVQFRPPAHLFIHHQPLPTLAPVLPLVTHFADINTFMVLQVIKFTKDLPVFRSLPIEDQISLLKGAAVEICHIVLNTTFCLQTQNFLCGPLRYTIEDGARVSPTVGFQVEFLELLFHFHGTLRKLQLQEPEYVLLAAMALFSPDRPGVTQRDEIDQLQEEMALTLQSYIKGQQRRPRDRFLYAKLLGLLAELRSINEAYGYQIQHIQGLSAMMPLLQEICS

For assay [5] the target is unchanged. As to the kind of experiment: qHTS assay to identify small molecule agonists of the constitutive androstane receptor (CAR) signaling pathway (AID 1224839). Further: nearly all actives have a fitted effect of over 15% in size. Further: potency means the concentration at half of the fitted maximal effect.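 On activation: HepG2 cells stably carrying human CAR and a CYP2B6 luciferase reporter.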 The essentials: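 Luminescent ONE-Glo read-out after 24 hr, 37 C exposure of double-stable HepG2-CYP2B6-hCAR reporter cells to a 15-point compound series, in the presence of 0.75 uM PK11195 (final).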
The nature of assay [6]: qHTS assay to identify small molecule antagonists of the estrogen related receptor signaling pathway with the pleiotropic PPARgamma coactivator (PGC) from Tox21 10K library - cell viability counter screen (AID 1224840; active means well fitted cell-killing curve with a large enough effect in the repeat runs, not every such curve was filed as active; further: nearly all actives have a fitted effect of over 40% in size). The essentials:
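PGC/ERR cells, 2,000/well; 6 h pre-incubation 37 C/5% CO2; cpd in DMSO via pin tool; 17.5 h 37 C; CellTiter-Fluor, 30 min; fluorescence.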

A short description of assay [7]: qHTS assay to identify small molecule antagonists of the estrogen related receptor signaling pathway with the pleiotropic PPARgamma coactivator (PGC) from Tox21 10K library (AID 1224841; call rule not given here; further: actives are mostly falling curves and most rising ones were filed inactive; nearly all actives have a fitted effect of over 50% in size). The essentials: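 PGC/ERR cell line, 2,000 cells/well; 6 h pre-incubation 37 C/5% CO2; compounds (DMSO) pinned in; 18 h, 37 C; One-Glo, 30 min RT; luminescence.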
Assay [8] is described as follows: qHTS assay to identify small molecule agonists of the estrogen related receptor signaling pathway with the pleiotropic PPARgamma coactivator (PGC) from Tox21 10K library (AID 1224842). Further: nearly all actives have a fitted effect of over 15% in size. In a few lines: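 PGC/ERR reporter cells (NTP line) were seeded 2,000 per well, rested 6 h at 37 C/5% CO2, then pin-dosed with compounds in DMSO for 18 h at 37 C; luciferase read by One-Glo luminescence after 30 min at room temperature.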

Assay [9] concerns the target Thyrotropin receptor (Homo sapiens) (UniProt P16473). As to the kind of experiment: qHTS assay to identify small molecule agonists of the thyroid stimulating hormone receptor (TSHR) signaling pathway (AID 1224843; calls by dose curve; further: nearly all actives have a fitted effect of over 45% in size). In a few lines:
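TSHR-expressing HEK293 cells (800 per well) were exposed to compounds for 30 min at room temperature. cAMP was then detected by HTRF competition with cAMP-d2 and anti-cAMP cryptate, read after 1 h at room temperature. Fifteen concentrations, triplicate.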

Assay [10] is described as follows: qHTS assay to identify small molecule agonists of the hypoxia (HIF-1) signaling pathway - cell viability counter screen (AID 1224844; calls by dose curve; further: nearly all actives have a fitted effect of over 50% in size). In a few lines: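 ME-180 HRE-bla cells, 2,000/well, 0.5% dialyzed FBS; 5 hr settle, 17 hr compound at 37C/5% CO2; CCF4-AM reporter read first, then CellTiter-Glo luminescence after 30 min RT.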
A short description of assay [11]: qHTS assay to identify small molecule agonists of H2AX (AID 1224845; active means well fitted activation curve with a large enough effect in the signal ratio in the repeat runs, not every such curve was filed as active; the % refers to the signal ratio). The essentials: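 Wild-type CHO-K1 cells plated overnight, then exposed 3 hr at 37C to compounds at 15 concentrations (0.76% DMSO). Lysed, then HTRF anti-pH2AX(S139)-cryptate/anti-H2AX-d2 detection after 24 hr at room temperature; emissions 665 and 620 nm.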
A short description of assay [12]: qHTS assay to identify small molecule agonists of the hypoxia (HIF-1) signaling pathway (AID 1224846; active means well fitted activation curve with a large enough effect in the signal ratio in the repeat runs, not every such curve was filed as active; the % refers to the signal ratio). The essentials:
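Cell line: CellSensor HRE-bla ME-180; 2,000 cells/well; 0.5% dialyzed FBS; 5 h preincubation; DMSO compound pin transfer; 17 h, 37C, 5% CO2; CCF4-AM added; bla FRET signal scored for activation.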

A short description of assay [13]: qHTS assay to identify small molecule agonists of H2AX - cell viability counter screen (AID 1224847; calls by dose curve; further: top concentration of the series differs between compounds; nearly all actives have a fitted effect of over 30% in size). The essentials: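 Counter-screen for viability: CellTiter-Glo ATP luminescence read after 3 h compound treatment (15-point titration, 0.76% DMSO final) of CHO-K1 cells at 37C, with 30 min room-temperature reagent incubation.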
The nature of assay [14]: qHTS assay to identify small molecule antagonists of the estrogen related receptor (ERR) signaling pathway from Tox21 library (AID 1224848). Further: nearly all actives have a fitted effect of over 50% in size. The essentials: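 Cells: ERR line, 2,000/well; 6 h preincubation 37 C/5% CO2. Cpd in DMSO via pin tool; 18 h, 37 C. ONE-Glo, 30 min RT, luminescence.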
A short description of assay [15]: qHTS assay to identify small molecule agonists of the estrogen related receptor (ERR) signaling pathway from Tox21 library (AID 1224849; calls by dose curve; further: nearly all actives have a fitted effect of over 15% in size). Conditions: ERR reporter cell line, ONE-Glo luciferase, 18 h; at 92.4 µM (top of the series) unless noted. The essentials: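 ERR cells, 6 h pre-incubation 37 C/5% CO2; cpd in DMSO pinned; 18 h 37 C; ONE-Glo added, 30 min RT; luminescence read. Agonist mode, qHTS.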

A short description of assay [16]: qHTS RealTime-Glo MT Cell Viability Assay in HepG2 cells - 24 hour (AID 1224867). Further: nearly all actives have a fitted effect of over 50% in size. The essentials:
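Tox21 10K library screened in qHTS format on HepG2 cells carrying RealTime-Glo reagents. Compounds were added after a 5 h preincubation, and the luminescent signal from continuous culture was measured repeatedly during 40 h treatment.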

Assay [17] is described as follows: A CellTox Green Cytotoxicity Assay to monitor cytotoxicity in HEK293 cells - 0 hour (AID 1224869). Further: nearly all actives have a fitted effect of over 50% in size. In a few lines:
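Nonlytic real-time cytotoxicity: HEK293 + CellTox Green reagent plated, 5 h preincubation, pintool compound addition (23 nL in DMSO), 37 C for 40 h, fluorescence measured at successive time points.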

Assay [18] can be described thus: qHTS RealTime-Glo MT Cell Viability Assay in HEK293 cells - 32 hour (AID 1224868). The essentials:
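Luminescence generated by NanoLuc from substrate produced by living HEK293 cells served as the viability signal. Each value reflects the reading at its stated time point during continuous 40 h compound exposure at 37 C.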

Unmarked numbers belong to inactive results. Results filed as inconclusive are left out. Activity calls are given as the source filed them. Unless noted, the call rests on the fitted dose curve; in most records, active means well fitted curve in the direction sought with a large enough effect in the repeat runs; inconclusive means weak or mixed curves; inactive means no such curve, though single readings can be large; an effect the other way counts as inactive or inconclusive.
On the % scale 0 is the no-effect control and ±100 the full control effect.

Luciferin 4-monooxygenase (Photinus pyralis), sequence (P08659 whole entry, looked up): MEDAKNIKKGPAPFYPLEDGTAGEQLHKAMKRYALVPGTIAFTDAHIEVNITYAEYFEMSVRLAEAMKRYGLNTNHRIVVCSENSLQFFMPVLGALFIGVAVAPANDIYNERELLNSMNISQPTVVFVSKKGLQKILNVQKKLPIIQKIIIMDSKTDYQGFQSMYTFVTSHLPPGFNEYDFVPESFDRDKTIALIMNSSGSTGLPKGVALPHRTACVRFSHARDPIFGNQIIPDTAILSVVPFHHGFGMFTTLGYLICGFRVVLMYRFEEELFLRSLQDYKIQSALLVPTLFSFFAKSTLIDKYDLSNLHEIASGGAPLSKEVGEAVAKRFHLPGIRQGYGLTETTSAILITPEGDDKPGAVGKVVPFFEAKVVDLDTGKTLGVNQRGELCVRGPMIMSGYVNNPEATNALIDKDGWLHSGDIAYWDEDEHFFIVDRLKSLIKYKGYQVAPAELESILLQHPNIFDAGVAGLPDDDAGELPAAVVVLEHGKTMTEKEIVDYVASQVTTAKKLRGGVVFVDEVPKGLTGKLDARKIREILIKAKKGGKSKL
Thyrotropin receptor (Homo sapiens), sequence (P16473 whole entry, looked up): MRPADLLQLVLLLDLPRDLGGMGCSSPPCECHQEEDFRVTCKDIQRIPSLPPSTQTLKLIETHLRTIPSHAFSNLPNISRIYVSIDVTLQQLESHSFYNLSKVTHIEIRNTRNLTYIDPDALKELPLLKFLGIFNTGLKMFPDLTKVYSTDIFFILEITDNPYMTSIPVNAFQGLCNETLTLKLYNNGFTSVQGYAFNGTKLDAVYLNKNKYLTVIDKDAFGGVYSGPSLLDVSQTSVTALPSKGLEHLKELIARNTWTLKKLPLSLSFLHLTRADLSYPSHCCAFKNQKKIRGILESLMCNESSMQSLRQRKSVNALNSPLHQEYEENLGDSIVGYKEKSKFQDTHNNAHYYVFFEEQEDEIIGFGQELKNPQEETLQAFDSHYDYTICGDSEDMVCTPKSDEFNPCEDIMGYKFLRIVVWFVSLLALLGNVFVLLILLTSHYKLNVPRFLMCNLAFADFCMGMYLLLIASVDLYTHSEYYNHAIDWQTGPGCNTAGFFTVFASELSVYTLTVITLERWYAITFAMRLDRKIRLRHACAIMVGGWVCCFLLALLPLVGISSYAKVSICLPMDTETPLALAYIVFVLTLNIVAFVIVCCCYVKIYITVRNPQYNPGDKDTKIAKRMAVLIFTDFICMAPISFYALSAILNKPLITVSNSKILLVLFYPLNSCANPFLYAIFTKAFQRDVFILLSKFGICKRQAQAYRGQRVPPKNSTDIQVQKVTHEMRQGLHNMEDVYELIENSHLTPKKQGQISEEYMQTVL

Take `CCO[Si](C)(CCCOCC1CO1)OCC` (stereo unspecified): the Potency entry in [1], in assay [2], in assay [3], in assay [4], in assay [5] and in assay [6] was “inactive” throughout. The Potency result in [7], in assay [8], in assay [9], in assay [10], in assay [11] and in assay [13] was “inactive” throughout. In addition, the Potency result in assay [14], in assay [16] and in assay [17] was “inactive” throughout. Moreover, the compound was classed as inactive in [12]. Moreover, the activity change, positive = activation in [15] is 0.152%.

In the case of `CC(=O)N[C@@H](Cc1ccc(O)cc1)C(=O)O`, the Potency result in assay [1], in assay [2], in [3], in assay [4], in [5] and in assay [7] was “inactive” throughout. Moreover, the Potency result in [8], in assay [9], in assay [10], in assay [11], in assay [13] and in assay [14] was “inactive” each time. Moreover, the Potency result in assay [16], in assay [18] and in assay [17] was “inactive” in each case. In assay [15], the activity change, positive = activation was 1.4% [at 42.5 µM].

`O=C(C(=O)c1ccco1)c1ccco1`: the Potency result in assay [1], in assay [2], in assay [3], in assay [4], in assay [5] and in [6] was “inactive” throughout. Also, the Potency result in [13], in assay [16] and in assay [17] was “inactive” each time. Moreover, in assay [12], the compound was called inactive.

Consider `CNc1c2c(nn1C)CCCC2`, for which the Potency entry in assay [1], in [2], in assay [3], in assay [9], in assay [10] and in assay [11] was “inactive” throughout. The Potency entry in [13], in assay [16] and in [17] was “inactive” throughout.

Take `C=C(C)C(=O)OCCC(F)(F)C(F)(F)C(F)(F)C(F)(F)C(F)(F)C(F)(F)F`: the Potency result in assay [1], in assay [2], in [3], in assay [4], in assay [5] and in assay [9] was “inactive” each time. Further, the Potency result in assay [10], in assay [13] and in assay [16] was “inactive” each time. For the same compound, the outcome in assay [12] was inactive.

On to `CC(C)(C)NCC(O)COc1cccc2c1C[C@H](O)[C@H](O)C2` (stereo partly specified), for which the Potency entry in assay [1], in assay [2], in assay [3], in [6], in assay [9] and in [10] was “inactive” throughout. The Potency entry in [11], in assay [13], in [16], in [18] and in assay [17] was “inactive” each time.

In the case of `CSCC[C@H](NC(=O)[C@H](Cc1c[nH]c2ccccc12)NC(=O)CCNC(=O)OC(C)(C)C)C(=O)N[C@@H](CC(=O)O)C(=O)N[C@@H](Cc1ccccc1)C(N)=O`, the Potency entry in assay [1], in assay [2], in assay [3], in [4], in assay [5] and in assay [6] was “inactive” each time. The Potency result in assay [9], in [13], in assay [16], in assay [18] and in assay [17] was “inactive” throughout. Besides, the compound was classed as inactive in assay [12].

As for `Cc1cc(CCCOc2c(C)cc(-c3noc(C(F)(F)F)n3)cc2C)on1`, the Potency entry in assay [1], in assay [2], in [3], in [4], in [9] and in assay [10] was “inactive” in each case. Further, the Potency entry in [16] and in [17] was “inactive” throughout. Moreover, the Potency in assay [5] was 23.7 µM (active). In addition, the compound was called inactive in [12].

Turning to `CCCCCCCC/C=C/C(=O)O`, the Potency result in assay [1], in assay [2], in [3], in [6], in assay [10] and in assay [13] was “inactive” throughout. Further, the Potency result in assay [16] and in [18] was “inactive” throughout. For the same compound, the result in assay [12] was inactive.

For the compound `CC[C@H]1OC(=O)[C@H](C)[C@@H](O[C@H]2C[C@@](C)(OC)[C@@H](O)[C@H](C)O2)[C@H](C)[C@@H](O[C@@H]2O[C@H](C)C[C@H](N(C)C)[C@H]2O)[C@](C)(O)C[C@@H](C)CN(C)[C@H](C)[C@@H](O)[C@]1(C)O`, the Potency entry in [1], in assay [2], in assay [3], in assay [4], in assay [5] and in assay [6] was “inactive” in each case. For the same compound, the Potency entry in assay [10], in [11], in assay [13], in assay [16] and in assay [17] was “inactive” in each case. The call in [12] was inactive.

The values are drawn from PubChem BioAssay (Tox21).
